High-throughput results: PubChem, National Center for Advancing Translational Sciences (NCATS)
DT40 TDP1 CPT – qHTS for Inhibitors of human tyrosyl-DNA phosphodiesterase 1 (TDP1): qHTS in cells in presence of CPT; chicken DT40 Tdp1-/-;hTDP1 cells + 20 nM CPT, ATP luminescence, 48 h; Potency, µM (doses to about 46.2 µM), for the others: at the top dose activity change, negative = growth inhibition, usual class: inhibitors; 420,000 compounds, 12% hits; note: potency is the fitted concentration of half-maximal effect; % is set by controls: 0 for no effect and ±100 for the full control effect; nearly all actives have a fitted effect of over 55% in size
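Chicken DT40 Tdp1-/- cells stably complemented with human TDP1 were seeded at 400 cells/well in medium containing 20 nM camptothecin, exposed to pin-transferred compounds, and grown at 37 °C for at least 48 hr. Viability was read as ATP luminescence.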
TGFb SMAD3 inh – qHTS for Inhibitors of TGF-b | AID 588855, 2011 | Potency, µM (titrated, usually from 46.1 µM), for the others: top-dose activity, negative = inhibition, actives largely listed as inhibitors | HepG2 CAGA-GFP TGF-b/SMAD3 reporter, GFP fluorescence, 18 h; TGF-beta stimulated, 500 pg/mL final | 410,000 compounds, 1.2% hits; note: potency is the fitted concentration of half-maximal effect; % is set by controls: 0 for no effect and ±100 for the full control effect; nearly all actives have a fitted effect of over 65% in size
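HEPG2 CAGA-GFP cells (1000/well, DMEM with 1% FBS) were pre-incubated 2 h at 37 degrees C, given compound by pin tool, then stimulated with TGF-beta at 500 pg/mL final for 18 h before per-cell GFP fluorescence imaging.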
HepG2 tox – qHTS for Inhibitors of TGF-b: Cytotox Counterscreen; HepG2 CAGA-GFP viability, ATP luminescence, 18 h; Potency, µM (titrated, usually from 46.1 µM), for the others: top-dose activity change, negative = cytotoxicity, usual class: cytotoxic; 410,000 compounds, 0.76% hits; note: potency is the fitted concentration of half-maximal effect
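CellTiter-Glo luminescence gave cytotoxicity after 18 hours at 37 degrees C. The cells were HepG2 CAGA-GFP in 1% FBS DMEM, stimulated with 500 pg/mL TGF-beta after compound addition. %Activity was normalised to no-cell wells (complete cell-killing) and DMSO (no toxicity), and curves were fitted and classified.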
IL-1B inflam inh – qHTS for Inhibitors of Inflammasome Signaling: IL-1-beta AlphaLISA Primary Screen | THP-1 LPS/ATP IL-1B secretion, AlphaLISA, 16 h; hits give low values | activity change, % at 57.5 µM | 360,000 compounds, 4.7% hits | AID 743279, 2014; in the data active = activity change below about -50%; inconclusive = mostly about -30% to -49%; note: % is set by controls: 0 for no effect and ±100 for the full control effect
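Secreted IL-1B measured by AlphaLISA bead assay after 16 h compound exposure of THP-1 cells; compounds (final up to 57.5 uM) added 1 h before LPS (250 ng/mL) and ATP (1.25 mM) stimulation; lower signal means less secretion.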
DT40 TDP1 no CPT – qHTS for Inhibitors of human tyrosyl-DNA phosphodiesterase 1 (TDP1): qHTS in cells in absence of CPT. DT40 Tdp1-/- hTDP1 cells, no CPT, ATP luminescence, 48 h. Potency, µM (highest dose often 46.2 µM), for inactives: at the top dose activity change, negative = growth inhibition, most hits filed as inhibitors. 420,000 compounds, 15% hits; note: potency is the fitted concentration of half-maximal effect; % is set by controls: 0 for no effect and ±100 for the full control effect; nearly all actives have a fitted effect of over 55% in size
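Camptothecin absent (DMSO only). Human TDP1-complemented DT40 knockout cells, 400 cells/well, 37 °C for minimum 48 hr; ATP measured via CellTiter-Glo, 30 min dark incubation, luminescence.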
TDP1 inh – qHTS Assay for Inhibitors of Tyrosyl-DNA Phosphodiesterase (TDP1). Tyrosyl-DNA phosphodiesterase 1 (Homo sapiens), Q9NUW8. recombinant TDP1, AlphaScreen DNA substrate cleavage. Potency, µM (titrated, usually from 130 µM), for inactives: at the highest dose activity change, negative = inhibition, most hits filed as inhibitors. 350,000 compounds, 0.28% hits. AID 485290, 2010; note: potency is the fitted concentration of half-maximal effect; % is set by controls: 0 for no effect and ±100 for the full control effect; nearly all actives have a fitted effect of over 40% in size
Target sequence (Q9NUW8 whole entry, looked up): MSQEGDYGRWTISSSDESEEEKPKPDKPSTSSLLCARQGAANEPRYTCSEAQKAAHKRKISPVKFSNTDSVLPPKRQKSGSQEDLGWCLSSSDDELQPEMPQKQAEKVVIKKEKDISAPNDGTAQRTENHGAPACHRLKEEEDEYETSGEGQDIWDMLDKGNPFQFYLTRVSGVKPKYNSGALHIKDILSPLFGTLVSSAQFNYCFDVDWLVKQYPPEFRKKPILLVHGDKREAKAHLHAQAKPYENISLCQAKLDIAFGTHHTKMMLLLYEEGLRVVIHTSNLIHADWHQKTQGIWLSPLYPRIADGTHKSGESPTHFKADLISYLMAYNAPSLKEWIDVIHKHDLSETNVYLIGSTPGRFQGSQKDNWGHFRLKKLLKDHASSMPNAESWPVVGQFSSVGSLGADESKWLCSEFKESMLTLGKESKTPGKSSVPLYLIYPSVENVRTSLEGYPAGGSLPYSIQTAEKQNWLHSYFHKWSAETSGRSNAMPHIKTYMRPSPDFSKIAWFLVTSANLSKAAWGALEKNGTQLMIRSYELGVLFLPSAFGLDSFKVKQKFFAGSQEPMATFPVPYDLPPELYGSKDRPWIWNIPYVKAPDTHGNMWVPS
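Compounds were preincubated with Tdp1 (1 nM final) for 15 min at room temperature before substrate (15 nM final) started a 5 min reaction; beads (10 ug/ml final) were then added for 10 min before AlphaScreen detection.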
* marks the source's active call; other numbers are inactive results; ? = inconclusive; nt = no result given; ! = not active in a repeat; [ ] = dose if it differs, or a comment. Most compounds without a hit are left out; they make up all but 19% or so of the library. Unless noted, calls come from the whole dose curve; as a rule, active = well fitted curve in the direction sought with a large enough effect; inconclusive = small, poorly fitted or top-dose-only effect, or another doubt; inactive = no such curve, though single readings can be large; an effect the other way counts as inactive or inconclusive.

SMILES	DT40 TDP1 CPT	TGFb SMAD3 inh	HepG2 tox	IL-1B inflam inh	DT40 TDP1 no CPT	TDP1 inh
CCc1cccc(N2C(=O)N(Cc3c(F)cccc3Cl)c3ccccc3S2(=O)=O)c1	-29%	-15%	-8%	nt	?	5%
COc1ccccc1NC(=O)N(Cc1ccco1)Cc1cc2cc(C)cc(C)c2[nH]c1=O	21µM*	0%	-2%	?	15µM*	7%
O=C(c1ccccc1)c1ccc(Cn2cc(CCCO)nn2)cc1	8.2µM*	?	-9%	39	5.8µM*	nt
CC(C)(C)c1ccc(-c2noc(CCC(N)=O)n2)cc1	-21%	-12%	-10%	14	?	-1%
CCCCOc1ccc(S(=O)(=O)Nc2cccnc2)cc1	9.2µM*	0%	-6%	-17	10µM*	1%
COc1ccc(C2NC(=S)N(c3ccccc3)C(C)=C2C(=O)Nc2ccccc2)cc1 (centres undefined)	-14%	7%	-10%	-5	-15%	9%
COc1ccc(OC)c(CCNC(=O)CN2C(=O)COc3ccc(S(=O)(=O)N4CCC(C)CC4)cc32)c1	nt	?	-28%	nt	nt	6%
COc1ccc(NC(=O)c2cccc(NC3=NC4CS(=O)(=O)CC4S3)c2)cc1Cl (centres undefined)	-16%	-8%	-16%	-12	5%	nt
COc1cc(NC(=O)Cn2nnc(-c3ccccc3N)n2)cc(OC)c1	?	6%	-18%	-59*	?	5%
CCCCCCCCCCCCCC[n+]1ccc(C)cc1	0.42µM*	nt	nt	nt	0.38µM*	nt
COc1ccc(NC(=O)c2cccc3ccccc23)cc1	18µM*	5%	-2%	-7	21µM*	nt
COc1ccccc1CN(Cc1nc2ccccc2c(=O)[nH]1)C(=O)Nc1cccc(C)c1	3.3µM*	?	8.9µM*	-5	3.7µM*	11%
C/C(Cl)=C/Cn1c(SCC(C)C)nc2c1c(=O)[nH]c(=O)n2C	?	7%	16%	21	8.2µM*	2%
CC1=CC(C)C(/C=N/n2cnnc2)C(C)C1 (centres undefined)	-4%	-2%	3%	-12	-27%	4%
CCOc1ccc(NC(=O)c2ccccc2OCC(=O)c2ccccc2)cc1	23µM*	-11%	-16%	-10	16µM*	-1%
O=C(CSc1nnc(N2CCCC2)n1-c1ccccc1Cl)N1CCN(c2ccccn2)CC1	?	2%	-3%	-14	?	2%
COc1ccc(C(=O)N/C(=C\c2cccs2)c2nc3ccccc3[nH]2)cc1OC	-11%	2%	-26%	0	-27%	6%
NC(=S)NN=Cc1ccc(-c2ccc(S(=O)(=O)Nc3ncccn3)cc2)o1	-9%	-8%	0%	19	?	10µM*
Cn1c(OCc2ccc3c(c2)OCO3)nc2c1c(=O)n(Cc1ccc(Cl)c(Cl)c1)c(=O)n2C	?	-4%	0%	14	?	0%
COc1ccc(CN2CCN(Cc3nc4ccccc4s3)CC2CCO)c(C)c1C (centres undefined)	?	?	-54%	?	15µM*	11%
Cc1cc(C(C)(C)C)c(O)c(C(C)(C)C)c1	?	1%	2%	23	13µM*!	5%
O=C1CN(C(=O)/C=C/c2ccco2)c2ccccc2N1	-9%	-5%	-14%	60	?	45µM*
OC(COc1ccc(Br)cc1)CN1CCOCC1 (centres undefined)	-4%	2%	2.8µM*	-3	-21%	2%
CCOC(=O)c1cnc2c(ccc3ccccc32)c1Cl	3%	2%	11%	-12	-4%	nt
COc1ccc(OCC(=O)Nc2nnc(S(=O)(=O)N3CCc4ccccc43)s2)cc1	?	?	-34%	nt	?	0%
SMILES	DT40 TDP1 CPT	TGFb SMAD3 inh	HepG2 tox	IL-1B inflam inh	DT40 TDP1 no CPT	TDP1 inh
O=S(=O)(Nc1c(Br)cc(Br)c2cccnc12)C1CCCCC1	nt	-12%	-4%	nt	nt	-3%
CC(=O)Oc1ccc(Cl)cc1/C=C/c1ccc2ccccc2n1	?	?	-75%	-2	29µM*	nt
Cc1ccc(C)c(N2CCN(C(=O)C3CCCN(S(=O)(=O)c4ccc5c(c4)oc(=O)n5C)C3)CC2)c1 (centres undefined)	16µM*	-7%	5%	nt	12µM*	-1%
CC(C)NC(=O)C1(C)CCCN1Cc1ccccc1 (centres undefined)	-30%	7%	12%	-9	?	nt
CCOC(=O)Cn1cccc1-c1nc(-c2ccc(OC)cc2)c(-c2ccc(OC)cc2)s1	5%	nt	nt	nt	1%	nt
CCOC(=O)C1CCCN(C(=O)C2CCCN(S(=O)(=O)c3ccc4c(c3)oc(=O)n4C)C2)C1 (centres undefined)	-20%	-20%	3%	4	?	0%
O=C(Nc1ccccc1)c1cccc(S(=O)(=O)Nc2cccc(F)c2)c1	?	?	-40%	nt	26µM*	9%
O=[N+]([O-])c1ccc(P(=O)(Cc2ccccc2)c2ccccc2O)cc1 (centres undefined)	-5%	16%	14%	63	-24%	nt
COc1ccccc1C(=O)Nc1nc2cc3c(cc2s1)OCO3	?	-13%	-25%	0	-6%	nt
CC12CCC(C)(O1)C1C(=O)N(c3nccs3)C(=O)C12 (centres undefined)	13%	-4%	-11%	41	2%	nt
CCN(CC)S(=O)(=O)c1ccc2c(c1)nc(SCC(N)=O)n2-c1ccc(OC)cc1	-28%	3%	-6%	-29	?	6%
N=c1sccn1CC(=O)N1N=C(c2ccc(Cl)cc2)CC1c1ccco1 (centres undefined)	?	?	-23%	-27	23µM*	2%
CCCc1nc(SCC(=O)N2CCC(Cc3ccccc3)CC2)c2c(=O)n(C)c(=O)n(C)c2n1	21µM*	1%	-11%	16	16µM*	4%
CCN(C(=O)Cn1nc(C)n2c(cc3cc(C)ccc32)c1=O)c1ccccc1	?	-5%	-11%	-51*	?	3%
